# Measurements from PubChem BioAssay (NCI).
# The panel holds about 83,000 compounds, 20% with a hit somewhere; the sample as a whole holds those more often.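 Treatment: one concentration, 48 hours, 96-well format. Scoring: percent growth, with anything below 10 considered active.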 Unmarked numbers belong to inactive results. Calls of active or inactive are those of the source.
# Test system: 786-0 renal
# Test: NCI-60 one-dose screen, 48 h (100 = growth as untreated, 0 = no growth, -100 = all killed)
# Details: 10 µM unless noted
row,Compound,growth
1,Fc1ccc(N/N=C/c2ccc(-n3cccn3)cc2)cc1,104%
2,COc1cc(F)c(-c2nc3c(C)cccc3n2Cc2c(F)cccc2F)c(F)c1,85.7%
3,Cc1nc(C)c(C)nc1C,96.9%
4,Oc1ccc(CNNc2ccnc3c(O)cccc23)c2cccnc12,39%
5,N#Cc1ccc(N2Cc3cc(Cl)ccc3OC3=C2C(=O)N(Cc2ccccc2)C3=O)cc1,-82.4% (active)
6,CC(=O)OCC1SC(OC(C)=O)C(NC(=O)/C=C/CCl)C(OC(C)=O)C1OC(C)=O (centres undefined),124%
7,S=C(Nc1ccccc1)c1ccccn1,96.5%
8,COc1cc(C(C)c2ccc3c(ccn3C)c2)cc(OC)c1OC (centres undefined),22.6%
9,COc1cc(C2=NN(C(C)=O)C(c3cccc(Nc4ccnc5cc(C(F)(F)F)ccc45)c3)C2)cc(OC)c1OC (centres undefined),58.8%
10,CC(C)CSc1nc(Nc2ccccc2)c(C#N)c(-c2ccc(F)cc2)n1,-45.6% (active)
11,C[C@H]1[C@H](C)CC[C@]2(C(=O)OCCCC[P+](c3ccccc3)(c3ccccc3)c3ccccc3)CC[C@]3(C)C(=CC[C@@H]4[C@@]5(C)CC[C@H](OC(=O)C(Cl)Cl)C(C)(C)[C@@H]5CC[C@]43C)[C@H]12,-83.5% (active)
12,CC(/C=C/c1ccccc1)=N/NC(=O)c1ccncc1,103%
13,O=C(O)c1cn(C2CC2)c2cc(N3CCN(C(=O)CSc4nnc(-c5ccc(Cl)cc5)n4-c4ccccc4)CC3)c(F)cc2c1=O,104%
14,C1=CC2=CC=C3C=CC=C4C(c5nc6c7ccccc7c7ccccc7c6[nH]5)=CC(=C1)C2C34 (centres undefined),98.2%
